CtBP-E1A inh – blocks the CtBP interaction with E1A; 340,000 compounds, 0.49% hits; AID 651724; AlphaScreen GST-E1A/His-CtBP binding, 1536-well; active compounds read low; activity change, % (test concentration not listed); in the data active = activity change below about -65%; inconclusive = mostly about -30% to -63%
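In 5 uL wells, 23 nL compound meets equimolar GST-E1A and His-CtBP (5X stock 125 nM each) for 2 h, 37 °C. Beads (5X, 50 ug/mL) then 1 h, 37 °C, dark.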
DT40 TDP1 CPT – growth inhibition of DT40 Tdp1-/-;hTDP1 cells with camptothecin (screen for TDP1 inhibitors) | 420,000 compounds, 12% hits | chicken DT40 Tdp1-/-;hTDP1 cells + 20 nM CPT, ATP luminescence, 48 h | Potency, µM (doses to about 46.2 µM), without a hit: at the highest dose activity change, negative = growth inhibition, most hits filed as inhibitors | AID 686979; also: potency is read from the fitted curve at half-maximal effect; nearly all actives have a fitted effect of over 55% in size
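Chicken DT40 Tdp1-/- cells stably complemented with human TDP1 were seeded at 400 cells/well in medium containing 20 nM camptothecin, exposed to pin-transferred compounds, and grown at 37 °C for at least 48 hr. Viability was read as ATP luminescence.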
TDP1 block – TDP1 (human) enzyme inhibition; Q9NUW8; recombinant TDP1, AlphaScreen DNA substrate cleavage; Potency, µM (highest dose often 130 µM), for the others: top-dose activity change, negative = inhibition, usual class: inhibitors; 350,000 compounds, 0.28% hits; also: potency is read from the fitted curve at half-maximal effect; nearly all actives have a fitted effect of over 40% in size
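Recombinant E. coli-expressed Tdp1 (1 nM) preincubated with compound 15 min at RT, then 5'-biotin/3'-phosphotyrosine-FITC DNA substrate (15 nM) added for 5 min. AlphaScreen beads (10 ug/ml) added, 10 min RT; tyrosine-FITC cleavage read as signal loss.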
Six1-Eya2 inh – inhibitors of human Six1/Eya2 interaction; Q15475+O00167; activity change, % (no concentration beside the values); AID 651725; AlphaScreen GST-Six1/His-Eya2 binding, biochemical; active compounds read low; 360,000 compounds, 0.56% hits; in the data active = activity change below about -65%; inconclusive = mostly about -30% to -63%
Target sequence (O00167 whole entry, looked up): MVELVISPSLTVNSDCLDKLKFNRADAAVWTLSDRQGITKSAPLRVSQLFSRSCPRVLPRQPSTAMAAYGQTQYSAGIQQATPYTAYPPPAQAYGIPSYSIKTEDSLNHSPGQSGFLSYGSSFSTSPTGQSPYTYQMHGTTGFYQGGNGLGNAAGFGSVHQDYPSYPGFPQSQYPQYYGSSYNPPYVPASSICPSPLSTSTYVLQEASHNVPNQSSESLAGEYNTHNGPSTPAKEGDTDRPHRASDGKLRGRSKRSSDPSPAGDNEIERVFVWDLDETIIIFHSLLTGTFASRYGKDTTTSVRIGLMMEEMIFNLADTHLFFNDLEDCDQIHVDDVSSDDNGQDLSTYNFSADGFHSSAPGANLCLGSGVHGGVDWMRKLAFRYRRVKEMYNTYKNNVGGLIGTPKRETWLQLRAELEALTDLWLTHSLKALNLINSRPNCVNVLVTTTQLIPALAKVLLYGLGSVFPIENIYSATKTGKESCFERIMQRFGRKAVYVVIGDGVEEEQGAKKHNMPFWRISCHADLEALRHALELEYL
Target sequence (Q15475 whole entry, looked up): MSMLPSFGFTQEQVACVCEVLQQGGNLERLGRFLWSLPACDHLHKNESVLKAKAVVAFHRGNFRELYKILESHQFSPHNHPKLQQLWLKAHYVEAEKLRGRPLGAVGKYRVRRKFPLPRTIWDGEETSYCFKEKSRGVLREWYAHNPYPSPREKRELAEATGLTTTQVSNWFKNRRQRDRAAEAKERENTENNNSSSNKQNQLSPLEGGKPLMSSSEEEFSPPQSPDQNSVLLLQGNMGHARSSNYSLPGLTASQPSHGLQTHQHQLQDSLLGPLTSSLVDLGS
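AlphaScreen luminescence read after one hour at 37 °C in darkness. Pin-transferred compounds met GST-Six1 and His-Eya2 protein (5X stock 250 nM/500 nM) plus glutathione donor and Ni-chelate acceptor beads (5X, 50 ug/mL).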
IL1B secr inh – inflammasome signaling inhibition, IL-1 beta readout; THP-1 LPS/ATP IL-1B secretion, AlphaLISA, 16 h; active compounds read low; activity change, % at 57.5 µM; 360,000 compounds, 4.7% hits; AID 743279; in the data active = activity change below about -50%; inconclusive = mostly about -30% to -49%
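Secreted IL-1B measured by AlphaLISA bead assay after 16 h compound exposure of THP-1 cells; compounds (final up to 57.5 uM) added 1 h before LPS (250 ng/mL) and ATP (1.25 mM) stimulation; lower signal means less secretion.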
TDP1 cell noCPT – qHTS for Inhibitors of human tyrosyl-DNA phosphodiesterase 1 (TDP1): qHTS in cells in absence of CPT. DT40 Tdp1-/- hTDP1 cells, no CPT, ATP luminescence, 48 h. Potency, µM (titrated, usually from 46.2 µM), for the others: at the top dose activity change, negative = growth inhibition, most hits filed as inhibitors. 420,000 compounds, 15% hits. AID 686978, 2013; also: potency is read from the fitted curve at half-maximal effect; nearly all actives have a fitted effect of over 55% in size
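Camptothecin absent (DMSO only). Human TDP1-complemented DT40 knockout cells, 400 cells/well, 37 °C for minimum 48 hr; ATP measured via CellTiter-Glo, 30 min dark incubation, luminescence.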
* marks the source's active call; other numbers are inactive results; ? = inconclusive; . = not tested or not shown; [ ] = another dose, or the depositor's remark. Compounds with a hit are over-represented: about 18% of the library has one in this group of screens. Unless noted, calls follow the shape of the dose curve; as a rule, active = well fitted curve in the direction sought with a large enough effect; inconclusive = small, poorly fitted or top-dose-only effect, or another doubt; inactive = no such curve, though single readings can be large; an effect the other way counts as inactive or inconclusive. % is scaled to controls: 0 for no effect and ±100 for the full control effect.

SMILES | CtBP-E1A inh | DT40 TDP1 CPT | TDP1 block | Six1-Eya2 inh | IL1B secr inh | TDP1 cell noCPT
O=C(Nc1ccc2c(c1)OCCO2)C(c1ccnc2ccccc12)N1CCN(C/C=C/c2ccccc2)CC1 (centres undefined) | ? | ? | . | -23 | 0 | 23µM*
CCOc1ccc(CCNC(=O)c2cn(CC)c3ccc(S(=O)(=O)N4CCCCCC4)cc3c2=O)cc1OCC | . | ? | 5% | . | . | 18µM*
c1ccc(-c2ccc(C3=Nn4c(Cn5nnc6ccccc65)nnc4SC3)cc2)cc1 | -9 | 23µM* | 3% | -12 | -57* | ?
CC(C)(C)NC(=O)COC(=O)c1ccccc1OCC(=O)Nc1ccc(Br)cc1 | -2 | -3% | 3% | 9 | 3 | -27%
Cc1ccc(NC(=O)CN(C)C(=O)CNC(=O)c2ccc3c(c2)OCO3)cc1 | 4 | 13% | . | 3 | 43 | 2%
Cc1nn(-c2ccccc2)c(C)c1/C=N\N1CCN(c2ccc(Cl)cc2)CC1 | -2 | 18µM* | 1% | -11 | -16 | 10µM*
O=C(COC(=O)c1ccccc1OCc1ccccc1Cl)NCC1CCCO1 (centres undefined) | 5 | ? | -7% | 5 | -51* | ?
CC(C)c1ccc(NC(=O)C2CCN(S(=O)(=O)c3ccc4c(c3)C(C)(C)C(=O)N4C)CC2)cc1 | 5 | 16µM* | . | 3 | 50 | ?
CCC(c1nc2ccccc2[nH]1)N(Cc1cccnc1)C(=O)c1cc(-c2ccccc2)on1 (centres undefined) | -9 | ? | . | -9 | -12 | 18µM*
CNC(=S)N1N=C(c2ccc(Br)cc2)CC1c1ccc(N(C)C)cc1 (centres undefined) | -26 | ? | 8% | ? | -25 | ?
CCC(C)c1ccc(N(CC(=O)NC(C)(C)C)C(=O)CNC(=O)c2cccs2)cc1 (centres undefined) | 5 | ? | 14% | 0 | -5 | 18µM*
COc1ccc(C(=O)NCC(=O)N2CCN(c3ccc(Cl)cc3)CC2)cc1 | 5 | -15% | . | -5 | 10 | ?
Nc1ccc(-c2nc3ncccc3o2)c(O)c1 | -20 | -28% | . | -2 | -2 | -24%
CC1(C)SC(=S)N(/N=C/c2cccnc2)C1N(O)C(=O)NC1CCCCC1 (centres undefined) | -2 | 17% | 1% | 0 | 22 | 6%
C[C@H]1CN=C(Nc2ccccc2)N1CCc1ccc(F)cc1 | 4 | -23% | -5% | 4 | -13 | ?
CC(C)Oc1cccc(C(=O)C2CCCN(C(=O)c3noc4c3CCCC4)C2)c1 (centres undefined) | 4 | 18µM* | . | 2 | -7 | 21µM*
Cc1ccccc1C(=O)Nc1sc(C)c(C)c1C(=O)c1ccccc1 | ? | ? | 6% | -23 | -20 | ?
O=C(C1CCC1)N1CCc2cc(S(=O)(=O)N3CCCCC3)ccc21 | 3 | ? | 7% | -1 | 7 | ?
CCCCn1c(SCC(=O)Nc2nnc(CC)s2)nc2ccccc2c1=O | 1 | -3% | -3% | 4 | -1 | 2%
COc1ccccc1CN1CC(C(=O)NCc2ccc(C)c(F)c2)CCC1=O (centres undefined) | 5 | -20% | 4% | -1 | 49 | 4%
CCNC(=S)NN=C1CCC(C(C)(C)C)CC1 (centres undefined) | 5 | ? | 3% | -4 | -19 | 18µM*
Cc1ccc2c(NC(=O)c3ccc(Br)o3)cccc2n1 | -2 | -13% | 1% | 1 | 23 | 14%
COc1ccc(Oc2ncc3nc(-c4ccc(OC)cc4)c(=O)n(Cc4cccs4)c3n2)cc1 | . | 4% | . | . | . | -2%
COc1ccc(NC(=O)c2nc3nccc(C)n3n2)cc1S(=O)(=O)N1CCOCC1 | -11 | -2% | -16% | -15 | 16 | -1%
COc1ccc(NS(=O)(=O)c2cc(NC(=O)c3ccc(=O)[nH]c3)ccc2N2CCCC2)cc1 | ? | 4.1µM* | 7% | -19 | 73 | 7.3µM*
SMILES | CtBP-E1A inh | DT40 TDP1 CPT | TDP1 block | Six1-Eya2 inh | IL1B secr inh | TDP1 cell noCPT
O=C(C[n+]1cc(-c2ccc(F)cc2)n2c1CCC2)c1cccs1 | -1 | -5% | 1% | 6 | 0 | -23%
O=C(Cn1cnc2ccccc2c1=O)Nc1ccc2c(c1)OCO2 | 0 | 3% | -1% | 1 | -5 | -5%
Cc1ccc(-c2csc(NC(=O)CSc3nc(C)cs3)n2)cc1 | 0 | ? | 2% | -5 | -15 | 16µM*
O=C(NCc1n[nH]c(=S)n1-c1ccc(F)cc1)c1ccc(S(=O)(=O)N2CCCC2)cc1 | 4 | -10% | -2% | 5 | 45 | 3%
O=C(Nc1nc(-c2ccc3c(c2)OCCO3)cs1)c1ccc(S(=O)(=O)N2CCCCC2)cc1 | 47 | ? | 3% | 8 | -79* | ?
Cc1cccc(N2CCN(C(=O)CS(=O)(=O)Cc3nc(-c4ccccc4C)oc3C)CC2C)c1 (centres undefined) | . | 15µM* | 9% | . | . | ?
O=C(O)/C=C/C(=O)Nc1ccccc1SC(F)(F)C(F)(F)C(F)(F)F | 14 | ? | 8% | 10 | -104* | ?
O=[N+]([O-])c1ccc(S(=O)(=O)NCCS(=O)(=O)N2CCN(c3ccccc3)CC2)cc1 | -6 | ? | 3% | -9 | 37 | 16µM*
Cc1cccc(C(=O)OCC(=O)N(C)CC(=O)Nc2ccc(Cl)c(C(F)(F)F)c2)c1 | 1 | 15µM* | -4%[56.1 µM] | 1 | 0 | ?
COc1cc(NC(=O)CCCc2c[nH]c3ccccc23)cc(OC)c1 | . | ? | 11% | 8 | -9 | ?
CCc1ccc(Nc2nnc(SCC(=O)N(C)CC(=O)Nc3ccccc3CC)s2)cc1 | 5 | 18µM* | 4% | -13 | -19 | 15µM*
Cc1oc(-c2cccc(Cl)c2)nc1CN1CCCC(C(=O)N2CCN(c3ccc(F)cc3)CC2)C1 (centres undefined) | . | 7.3µM* | 10% | . | . | 9.2µM*
COc1ccc(-c2csc(NC(CO)c3nc4ccccc4n3CCCO)n2)cc1 (centres undefined) | -5 | ? | . | 0 | -1 | ?
Cc1cccc(N2CCN(C(=O)CSc3ccsc3[N+](=O)[O-])CC2C)c1 (centres undefined) | -16 | -1% | 0% | -24 | -73* | ?
COc1cc(OC)cc(-c2n[nH]c(=S)n2-c2cc(OC)ccc2OC)c1 | 2 | -13% | 8% | -2 | 28 | 2%
CCCCCCN1C[C@H](n2cc(COC(=O)c3ccccc3)nn2)[C@@H](O)C[C@@H]1c1ccc(C)cc1 | 1 | ? | . | -3 | 25 | ?
CCc1nnc(NC(=O)c2ccc(S(=O)(=O)N(CC(C)C)CC(C)C)cc2)o1 | -23 | 21µM* | -3% | -13 | 56 | 18µM*
O=Cc1ccc2oc3nc4n(c(=O)c3c(=O)c2c1)CCCS4 | ? | -18% | 10µM* | ? | -6 | ?
Cc1ccc(NNC(=O)c2ccno2)c(C)c1 | 9 | 3% | 11% | 2 | 45 | 18µM*

Bioassay records from PubChem.
